Screening data as filed in PubChem.
Giardia FBPA inh: blocks Giardia fructose-bisphosphate aldolase activity | A8B2U2 | purified Giardia FBPA | Potency, µM (top dose mostly 59.6 µM), for the others: at the highest dose activity, negative = inhibition, actives largely listed as inhibitors | 290,000 tested, 0.71% active; further: potency means the concentration at half of the fitted maximal effect; on the % scale 0 is the no-effect control and ±100 the full control effect; nearly all actives have a fitted effect of over 55% in size
Target sequence (A8B2U2 whole entry, looked up): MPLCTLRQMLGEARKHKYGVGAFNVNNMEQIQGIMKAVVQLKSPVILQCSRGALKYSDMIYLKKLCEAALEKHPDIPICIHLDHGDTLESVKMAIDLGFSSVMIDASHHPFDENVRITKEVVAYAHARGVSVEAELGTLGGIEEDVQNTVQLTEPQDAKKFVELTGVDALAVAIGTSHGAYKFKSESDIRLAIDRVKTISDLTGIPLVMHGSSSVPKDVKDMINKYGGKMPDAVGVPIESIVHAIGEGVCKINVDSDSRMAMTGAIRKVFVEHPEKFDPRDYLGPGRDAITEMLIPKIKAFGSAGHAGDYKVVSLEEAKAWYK
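Giardia FBPA (40 nM reagent) was preincubated 10 min at RT with compound (up to 57.5 uM final), then substrate plus GAPDH/TPI/NAD/arsenate coupling system with diaphorase/resazurin was added; resorufin fluorescence (525/598 nm) was read after 20 min.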
TbPYK inhibitor: inhibitors of Trypanosoma brucei pyruvate kinase | Potency, µM (titrated, usually from 76.8 µM), for the others: at the top dose activity, negative = inhibition, most hits filed as inhibitors | Q57TT1 | 410,000 tested, 0.12% active | TbPYK enzyme, Kinase-Glo Plus ATP luminescence, 45 min; further: potency means the concentration at half of the fitted maximal effect; on the % scale 0 is the no-effect control and ±100 the full control effect; nearly all actives have a fitted effect of over 50% in size
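T. brucei PYK with substrate was exposed to pin-transferred compounds across a concentration series, then started with 130 uM ADP (final). After 45 min at room temperature, Kinase-Glo Plus luminescence was read, normalized and curve-fitted.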
LmPK inhibitor: blocks Leishmania mexicana pyruvate kinase activity. 290,000 tested, 0.37% active. Q27686. AID 1721. Potency, µM (titrated, usually from 57.5 µM), for inactives: top-dose activity change, negative = inhibition, usual class: inhibitors. purified LmPK, Kinase-Glo ATP luminescence, 1 h; further: potency means the concentration at half of the fitted maximal effect; on the % scale 0 is the no-effect control and ±100 the full control effect
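Purified LmPK (0.1 nM) with 0.5 mM PEP and 0.1 mM ADP in imidazole buffer pH 7.2 with MgCl2/KCl, 1 h at room temperature. ATP formed was read by luciferase luminescence and normalized to no-enzyme and uninhibited controls.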
Cycloheximide cs: counter-screen hit for Shiga toxin inhibitors, cycloheximide; cell reporter, cycloheximide protein synthesis inhibition counterscreen; max response, %; 300,000 tested, 12% active; AID 2314; in the data active means max response mostly above about 13%, no sharp cut-off; inactive means mostly below about 14%; further: read at 38.3 µM for the half of the compounds with a filed dose; 0% is about no effect
Sm TGR inh: inhibitors of Schistosoma mansoni thioredoxin glutathione reductase; Potency, µM (titrated, usually from 114 µM), inactives show at the top dose activity change, negative = inhibition, hits mostly inhibitors; purified TGR, DTNB reduction, TNB absorbance 405 nm; AID 485364; 360,000 tested, 3% active; Q962Y6; further: potency means the concentration at half of the fitted maximal effect; on the % scale 0 is the no-effect control and ±100 the full control effect; nearly all actives have a fitted effect of over 60% in size
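TGR 20 nM + NADPH 100 uM (dispensed conc.), cpd preinc 15 min RT; start with NADPH (500 uM addition) then DTNB (15 mM addition). Kinetic TNB absorbance, 405 nm filter. Four-parameter Hill fit across titration.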
Shiga toxin inh: inhibitors of Shiga toxin in Vero cells. Vero cells, Shiga toxin protein synthesis inhibition reporter. 290,000 tested, 9.2% active. AID 2315. inhibition, % at 38.7 µM; in the data active means inhibition mostly above about 28%, no sharp cut-off; inactive means mostly below about 43%; further: 0% is about no effect
Active calls of the source: *; · = no result shown; [ ] = remark or other dose. This excerpt belongs to a sample that is enriched for hits. Unless noted, the call rests on the fitted dose curve; in most records, active means well fitted curve in the direction sought with a large enough effect; inconclusive means small, poorly fitted or top-dose-only effect, or another doubt; inactive means no such curve, though single readings can be large; an effect the other way counts as inactive or inconclusive.

SMILES | Giardia FBPA inh | TbPYK inhibitor | LmPK inhibitor | Cycloheximide cs | Sm TGR inh | Shiga toxin inh
Cn1c(C(=O)NCc2cccs2)cc2oc3ccccc3c21 | 13.9% | 1.2% | -0.3% | 62.5* | 8.1% | 81.6*
c1ccc(-c2cnn3nnnc3n2)cc1 | -0.2% | 1.0% | -0.9% | 1.5 | 0.0% | 15.7
COc1ccccc1C(=O)Nc1cccc(OCc2cc(=O)n3ccccc3n2)c1 | · | -8.1% | · | · | 2.2% | ·
CCCCc1nc2cc(C(=O)N3CCCCC3CCNC(C)=O)ccc2o1 (configuration not stated) | · | -16.3% | -3.7% | 2.4 | 1.3% | 3.5
C#CCNC(=O)C1=C[C@@H](c2ccc(C(F)(F)F)cc2)C[C@@H](OCc2ccc(CO)cc2)O1 | · | 1.3% | · | · | · | ·
O=C(c1cc(-c2ccccc2O)on1)N1CCCCC1 | · | 1.0% | · | · | -0.7% | ·
c1ccc(C2CCCN(Cc3nc(CC4CC4)no3)CC2)cc1 (configuration not stated) | 1.1% | 1.9% | -0.3% | 15.9* | -17.3%[57.1 µM] | 52.9*
CN(C)S(=O)(=O)c1ccc(C(=O)OCC(=O)NCc2ccco2)cc1 | 1.9% | 3.0% | 2.7% | -1.1 | 35.5µM* | -11.1
COC(=O)C1CCN(C(=O)/C=C/c2ccccc2)CC1 | -3.2% | -6.1% | -4.3% | 18.0 | -1.2% | 41.3*
